Results as given in publication PMC7862700, “An all-to-all approach to the identification of sequence-specific readers for epigenetic DNA modifications on cytosine”.

Legend:
Test in all cases: DAPPL (digital affinity profiling via proximity ligation, sequencing); 10 mM Tris-HCl pH 7.5, 50 mM NaCl, 1 mM DTT, 4% glycerol, room temperature, 30 min; GST-TFs on glutathione beads, 16-mer random dsDNA library, 0.1% formaldehyde crosslink after washing; high values mean tight binding
Settings in all cases: protein: recombinant; tags: N-terminal GST; dsDNA, one strand shown
[1] = target: T1, FLI1 (Homo sapiens, UniProt Q01543 1-452)
T1 sequence: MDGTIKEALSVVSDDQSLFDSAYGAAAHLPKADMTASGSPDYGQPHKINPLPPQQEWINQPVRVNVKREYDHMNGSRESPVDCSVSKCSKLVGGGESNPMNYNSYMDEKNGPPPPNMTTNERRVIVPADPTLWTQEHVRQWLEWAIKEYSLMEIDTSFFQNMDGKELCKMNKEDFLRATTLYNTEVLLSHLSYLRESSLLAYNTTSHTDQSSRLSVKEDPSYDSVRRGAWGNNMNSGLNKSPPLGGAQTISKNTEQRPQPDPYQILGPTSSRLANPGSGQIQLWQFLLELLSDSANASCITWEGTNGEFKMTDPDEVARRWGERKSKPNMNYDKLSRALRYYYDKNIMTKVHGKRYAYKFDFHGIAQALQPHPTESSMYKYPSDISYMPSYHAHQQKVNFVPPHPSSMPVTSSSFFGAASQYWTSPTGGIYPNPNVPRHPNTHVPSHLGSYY
Summary of the method: (§1)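 Human transcription factors fused to GST were expressed in yeast, captured on glutathione beads, given DNA barcodes and pooled with a GST-only negative control. Pools were incubated with 200 nmole of a 16-mer random double-stranded DNA library in Tris/NaCl/DTT/glycerol buffer at room temperature for 30 min. They were then washed, crosslinked with 0.1% formaldehyde, proximity-ligated (BsaI/T4 ligase, 1 h, 37 °C), PCR-amplified and sequenced on an Illumina NextSeq500. Binding signal is each 6-mer's read frequency for a factor divided by its frequency for the GST control.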

[2] = target: T2, ELK1 (Homo sapiens, UniProt P19419 1-428)
T2 sequence: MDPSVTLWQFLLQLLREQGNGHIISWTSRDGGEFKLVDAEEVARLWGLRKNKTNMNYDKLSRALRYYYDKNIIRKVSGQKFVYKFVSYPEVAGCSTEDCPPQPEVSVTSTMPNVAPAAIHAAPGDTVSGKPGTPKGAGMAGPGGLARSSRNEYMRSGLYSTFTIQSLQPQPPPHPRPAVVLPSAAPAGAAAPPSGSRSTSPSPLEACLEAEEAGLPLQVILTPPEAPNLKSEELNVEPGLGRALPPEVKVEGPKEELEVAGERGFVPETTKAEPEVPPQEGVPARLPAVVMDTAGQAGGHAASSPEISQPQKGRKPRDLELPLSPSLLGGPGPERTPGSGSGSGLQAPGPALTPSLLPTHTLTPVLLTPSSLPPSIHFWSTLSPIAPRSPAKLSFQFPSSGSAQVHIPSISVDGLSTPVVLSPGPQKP
Summary of the method: as §1

[3] = target: T3, GABPA (Homo sapiens, UniProt Q06546 1-454)
T3 sequence: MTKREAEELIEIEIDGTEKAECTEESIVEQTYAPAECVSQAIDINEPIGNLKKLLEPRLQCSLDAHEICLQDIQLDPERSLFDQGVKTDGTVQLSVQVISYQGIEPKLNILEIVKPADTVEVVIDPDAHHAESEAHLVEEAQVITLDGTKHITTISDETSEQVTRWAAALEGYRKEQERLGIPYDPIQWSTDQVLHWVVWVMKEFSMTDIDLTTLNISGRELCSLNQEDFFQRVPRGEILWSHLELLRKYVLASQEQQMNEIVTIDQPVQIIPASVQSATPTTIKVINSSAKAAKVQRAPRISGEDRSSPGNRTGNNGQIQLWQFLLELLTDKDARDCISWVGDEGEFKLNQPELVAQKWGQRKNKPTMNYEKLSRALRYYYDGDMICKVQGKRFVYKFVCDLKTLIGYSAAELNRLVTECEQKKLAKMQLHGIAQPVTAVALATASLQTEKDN
Summary of the method: as §1

[4] = target: T4, ERG (Homo sapiens, UniProt P11308 1-479)
T4 sequence: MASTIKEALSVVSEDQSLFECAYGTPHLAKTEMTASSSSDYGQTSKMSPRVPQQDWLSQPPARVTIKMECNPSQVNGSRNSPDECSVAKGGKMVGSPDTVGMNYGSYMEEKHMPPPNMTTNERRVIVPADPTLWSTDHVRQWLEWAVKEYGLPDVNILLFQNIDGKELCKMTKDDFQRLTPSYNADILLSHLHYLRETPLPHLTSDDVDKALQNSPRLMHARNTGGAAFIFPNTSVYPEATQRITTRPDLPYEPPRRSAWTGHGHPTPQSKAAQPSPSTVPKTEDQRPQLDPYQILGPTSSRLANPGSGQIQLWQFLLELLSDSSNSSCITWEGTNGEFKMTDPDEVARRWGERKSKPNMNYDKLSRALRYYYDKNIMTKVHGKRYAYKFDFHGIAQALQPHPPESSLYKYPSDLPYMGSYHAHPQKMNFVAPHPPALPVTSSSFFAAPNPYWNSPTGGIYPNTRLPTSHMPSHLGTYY
Summary of the method: as §1

[5] = target: ELF1 (Homo sapiens, UniProt P32519 1-619)
Summary of the method: as §1

[6] = target: T5, EHF (Homo sapiens, UniProt Q9NZC4 1-300)
T5 sequence: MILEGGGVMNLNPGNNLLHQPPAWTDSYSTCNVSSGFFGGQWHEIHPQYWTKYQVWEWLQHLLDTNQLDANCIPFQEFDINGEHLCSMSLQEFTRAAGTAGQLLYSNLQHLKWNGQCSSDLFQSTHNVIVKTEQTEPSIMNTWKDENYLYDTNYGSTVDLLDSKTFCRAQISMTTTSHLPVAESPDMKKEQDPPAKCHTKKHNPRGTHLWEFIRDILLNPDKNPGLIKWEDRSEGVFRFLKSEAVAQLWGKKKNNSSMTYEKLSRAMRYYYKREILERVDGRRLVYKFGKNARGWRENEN
Summary of the method: as §1

[7] = target: SPI1 (Homo sapiens, UniProt P17947 1-270)
Summary of the method: as §1

[8] = target: SPIB (Homo sapiens, UniProt Q01892 1-262)
Summary of the method: as §1

[9] = target: T6, ELK3 (Homo sapiens, UniProt P41970 1-407)
T6 sequence: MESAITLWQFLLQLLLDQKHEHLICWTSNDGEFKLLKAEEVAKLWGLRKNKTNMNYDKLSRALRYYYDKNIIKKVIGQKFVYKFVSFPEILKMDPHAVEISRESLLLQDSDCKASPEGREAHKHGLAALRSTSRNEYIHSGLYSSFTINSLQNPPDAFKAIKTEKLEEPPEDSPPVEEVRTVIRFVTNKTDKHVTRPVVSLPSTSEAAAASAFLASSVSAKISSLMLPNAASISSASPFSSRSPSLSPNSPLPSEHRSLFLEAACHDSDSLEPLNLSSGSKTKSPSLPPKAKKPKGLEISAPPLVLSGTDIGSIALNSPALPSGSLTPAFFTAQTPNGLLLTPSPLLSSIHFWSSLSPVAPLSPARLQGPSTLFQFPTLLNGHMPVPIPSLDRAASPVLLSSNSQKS
Summary of the method: as §1

Sequence of SPIB (Q01892 whole entry): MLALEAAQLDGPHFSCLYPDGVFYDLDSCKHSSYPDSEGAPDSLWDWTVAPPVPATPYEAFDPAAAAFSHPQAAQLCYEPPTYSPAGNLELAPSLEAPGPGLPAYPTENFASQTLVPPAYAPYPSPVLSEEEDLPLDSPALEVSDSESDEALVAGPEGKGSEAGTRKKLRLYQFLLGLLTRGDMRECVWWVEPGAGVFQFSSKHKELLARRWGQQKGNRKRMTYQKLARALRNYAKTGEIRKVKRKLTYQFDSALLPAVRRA
Sequence of ELF1 (P32519 whole entry): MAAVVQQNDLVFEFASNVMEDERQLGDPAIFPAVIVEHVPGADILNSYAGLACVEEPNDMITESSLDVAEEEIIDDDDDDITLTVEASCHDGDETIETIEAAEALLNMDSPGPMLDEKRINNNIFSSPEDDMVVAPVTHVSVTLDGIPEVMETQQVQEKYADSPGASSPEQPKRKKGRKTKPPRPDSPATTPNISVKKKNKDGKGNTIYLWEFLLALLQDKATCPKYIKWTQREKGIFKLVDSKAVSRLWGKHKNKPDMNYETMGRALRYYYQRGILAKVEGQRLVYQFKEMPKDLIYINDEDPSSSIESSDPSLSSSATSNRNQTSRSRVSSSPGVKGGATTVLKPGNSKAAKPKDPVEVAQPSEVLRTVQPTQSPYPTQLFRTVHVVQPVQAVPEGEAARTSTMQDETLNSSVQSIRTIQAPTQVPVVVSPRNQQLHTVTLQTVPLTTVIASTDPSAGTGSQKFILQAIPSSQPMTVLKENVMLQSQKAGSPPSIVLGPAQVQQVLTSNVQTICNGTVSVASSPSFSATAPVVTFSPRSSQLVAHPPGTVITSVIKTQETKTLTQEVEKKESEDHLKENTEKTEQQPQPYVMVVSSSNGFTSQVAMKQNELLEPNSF

Sequence	binding signal [1]	binding signal [2]	binding signal [3]	binding signal [4]	binding signal [5]	binding signal [6]	binding signal [7]	binding signal [8]	binding signal [9]
TGCTGA	1.11 fold enrichment (6-mer frequency, TF over GST control)	1.03 fold enrichment (6-mer frequency, TF over GST control)	1.07 fold enrichment (6-mer frequency, TF over GST control)	1.01 fold enrichment (6-mer frequency, TF over GST control)	1.07 fold enrichment (6-mer frequency, TF over GST control)	1.14 fold enrichment (6-mer frequency, TF over GST control)	1.12 fold enrichment (6-mer frequency, TF over GST control)	1.01 fold enrichment (6-mer frequency, TF over GST control)	1.19 fold enrichment (6-mer frequency, TF over GST control)
TACGCA	1.18 fold enrichment (6-mer frequency, TF over GST control)	1.2 fold enrichment (6-mer frequency, TF over GST control)	1.11 fold enrichment (6-mer frequency, TF over GST control)	1.15 fold enrichment (6-mer frequency, TF over GST control)	1.2 fold enrichment (6-mer frequency, TF over GST control)	1.26 fold enrichment (6-mer frequency, TF over GST control)	1.12 fold enrichment (6-mer frequency, TF over GST control)	1.1 fold enrichment (6-mer frequency, TF over GST control)	1.25 fold enrichment (6-mer frequency, TF over GST control)
ACCGCC	1.38 fold enrichment (6-mer frequency, TF over GST control)	1.23 fold enrichment (6-mer frequency, TF over GST control)	1.35 fold enrichment (6-mer frequency, TF over GST control)	1.27 fold enrichment (6-mer frequency, TF over GST control)	1.29 fold enrichment (6-mer frequency, TF over GST control)	1.36 fold enrichment (6-mer frequency, TF over GST control)	1.19 fold enrichment (6-mer frequency, TF over GST control)	1.13 fold enrichment (6-mer frequency, TF over GST control)	1.3 fold enrichment (6-mer frequency, TF over GST control)
ATCACT	1.19 fold enrichment (6-mer frequency, TF over GST control)	1.16 fold enrichment (6-mer frequency, TF over GST control)	1.19 fold enrichment (6-mer frequency, TF over GST control)	1.28 fold enrichment (6-mer frequency, TF over GST control)	1.34 fold enrichment (6-mer frequency, TF over GST control)	1.15 fold enrichment (6-mer frequency, TF over GST control)	1.32 fold enrichment (6-mer frequency, TF over GST control)	1.38 fold enrichment (6-mer frequency, TF over GST control)	1.18 fold enrichment (6-mer frequency, TF over GST control)
CCTGTA	1.31 fold enrichment (6-mer frequency, TF over GST control)	1.16 fold enrichment (6-mer frequency, TF over GST control)	1.12 fold enrichment (6-mer frequency, TF over GST control)	1.28 fold enrichment (6-mer frequency, TF over GST control)	1.14 fold enrichment (6-mer frequency, TF over GST control)	1.14 fold enrichment (6-mer frequency, TF over GST control)	1.28 fold enrichment (6-mer frequency, TF over GST control)	1.19 fold enrichment (6-mer frequency, TF over GST control)	1.28 fold enrichment (6-mer frequency, TF over GST control)
TTACCG	1.16 fold enrichment (6-mer frequency, TF over GST control)	1.16 fold enrichment (6-mer frequency, TF over GST control)	1.12 fold enrichment (6-mer frequency, TF over GST control)	1.2 fold enrichment (6-mer frequency, TF over GST control)	1.11 fold enrichment (6-mer frequency, TF over GST control)	1.24 fold enrichment (6-mer frequency, TF over GST control)	1.17 fold enrichment (6-mer frequency, TF over GST control)	1.15 fold enrichment (6-mer frequency, TF over GST control)	1.18 fold enrichment (6-mer frequency, TF over GST control)
TTGTAC	1.37 fold enrichment (6-mer frequency, TF over GST control)	1.51 fold enrichment (6-mer frequency, TF over GST control)	1.32 fold enrichment (6-mer frequency, TF over GST control)	1.33 fold enrichment (6-mer frequency, TF over GST control)	1.41 fold enrichment (6-mer frequency, TF over GST control)	1.33 fold enrichment (6-mer frequency, TF over GST control)	1.39 fold enrichment (6-mer frequency, TF over GST control)	1.44 fold enrichment (6-mer frequency, TF over GST control)	1.18 fold enrichment (6-mer frequency, TF over GST control)
